In PubChem BioAssay (EPA / NIEHS):
Records with an inconclusive call do not appear. Active and inactive are the calls of the source. How the source made its calls, unless noted: active means hit-call score of the fitted dose curve at least 0.9, where 1 is the maximum; inactive means score below 0.9.

How the values were obtained:
[1] = ACEA_ER_80hr: ACEA Biosciences xCELLigence Real-Time Cell Analysis on Estrogen Receptor Agonism for Proliferation (AID 2282667; active means hit-call score of the fitted dose curve at least 0.9, where 1 is the maximum); conditions: T47D proliferation, impedance (xCELLigence), 80 h
How it was run: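 T-47D cells monitored by electrical impedance (xCELLigence) with compound present throughout; 80 h timepoint, positive-direction fitting versus DMSO. Eight-point 1:4 dilutions from 100 uM final, duplicate plates.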

[2] = ATG_CRE_CIS: Attagene CIS-FACTORIAL HepG2 Assay for human cAMP Responsive Element (CRE) binding protein 3 (AID 2282926); conditions: HepG2 CRE cis-reporter, Attagene multiplexed mRNA; actives raise or lower the signal
How it was run: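 Induced reporter mRNA from a CRE cis element, measured in HepG2 among many multiplexed units at 24 h. Detection used RT-PCR plus capillary electrophoresis of fluorescent fragments; DMSO served as negative control.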

[3] = biological target: CCAAT/enhancer-binding protein beta (Homo sapiens) (UniProt P17676); assay: ATG_C_EBP_CIS: Attagene CIS-FACTORIAL HepG2 Assay for human CCAAT/Enhancer Binding Protein (C/EBP) beta (AID 2282927); conditions: HepG2 Attagene cis-factorial transcription factor reporter; actives raise or lower the signal
How it was run: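 Changes in reporter mRNA, rather than exogenous chimeric receptor activity, reflect native C/EBP signalling in transfected HepG2 cells dosed for 24 h; transcripts are detected by RT-PCR and capillary electrophoresis.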

[4] = biological target: Aryl hydrocarbon receptor (Homo sapiens) (UniProt P35869); assay: ATG_Ahr_CIS: Attagene CIS-FACTORIAL HepG2 Assay for human Aryl Hydrocarbon Receptor (Ahr) (AID 2282930); conditions: HepG2 AhR cis-factorial reporter transcription; actives raise or lower the signal
How it was run: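 HepG2, transient MRTU (cis) transfection, 24 h exposure. RNA → cDNA → PCR → 6-FAM primer extension → HpaI 2 h 37 C → CE. Fit: bidirectional, DMSO baseline.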

[5] = ATG_AP_1_CIS: Attagene CIS-FACTORIAL HepG2 Assay for human Activator Protein 1 (AP-1) (AID 2282931); conditions: HepG2 Attagene cis-factorial AP-1 reporter mRNA; actives raise or lower the signal
How it was run: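 HepG2, transient cis-reporter transfection; 24 h; readout RT-PCR/CE fluorescence; DMSO baseline, gain and loss fitted.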

[6] = ATG_AP_2_CIS: Attagene CIS-FACTORIAL HepG2 Assay for human Activator Protein 2 (AP-2) (AID 2282932); conditions: HepG2 AP-2 cis-reporter, Attagene transcription factor profiling; actives raise or lower the signal
How it was run: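 Endogenous transcription factor activity is reported through transfected multiplex reporter constructs in HepG2, after 24 h of compound exposure. Transcripts were quantified by RT-PCR and capillary electrophoresis of fluorescent fragments. Bidirectional fit against DMSO.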

[7] = ATG_BRE_CIS: Attagene CIS-FACTORIAL HepG2 Assay for human Bone Morphogenetic Protein (BMP) Response Element (BRE) (AID 2282933); conditions: HepG2 BMP response element reporter, Attagene transcription factor profiling; actives raise or lower the signal
How it was run: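 Fluorescence-labelled reporter cDNA fragments, separated by capillary electrophoresis, gave the signal for this component of a 52-readout multiplex. HepG2 cells were transfected, exposed to chemicals for 24 h, and compared with DMSO using bidirectional fitting.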

[8] = biological target: Transcription factor E2F1 (Homo sapiens) (UniProt Q01094); assay: ATG_E2F_CIS: Attagene CIS-FACTORIAL HepG2 Assay for human E2F Transcription Factor 1 (AID 2282935); conditions: HepG2 Attagene cis-reporter, E2F reporter RNA transcripts; actives raise or lower the signal
How it was run: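 Gain or loss of reporter transcript, fitted against DMSO, reflects E2F1-driven transcription. Transiently transfected HepG2 dosed 24 h before RNA isolation. Quantified by fluorescent RT-PCR products separated by capillary electrophoresis.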

[9] = ATG_M_61_CIS: Attagene CIS-FACTORIAL HepG2 Assay for M61 Transcription Factor (Internal Marker) (AID 2282937); conditions: HepG2 Attagene CIS-FACTORIAL M61 internal marker reporter; actives raise or lower the signal
How it was run: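 Transfect HepG2 with MRTUs; dose 24 h; isolate RNA; reverse-transcribe with DNase I treatment; PCR-amplify, FAM-label and cut with HpaI for 2 h at 37 C; resolve by CE. Bidirectional fitting against DMSO.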

[10] = ATG_EGR_CIS: Attagene CIS-FACTORIAL HepG2 Assay for human Early Growth Response 1 (EGR1) (AID 2282938); conditions: HepG2 Attagene CIS-FACTORIAL EGR reporter mRNA; actives raise or lower the signal
How it was run: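 After a 24 h treatment of transiently transfected HepG2 cells, total RNA was reverse-transcribed and reporter sequences PCR-amplified, labelled and run on capillary electrophoresis. Reporters sit under cis-regulatory promoters sensing endogenous factors.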

[11] = ATG_M_19_CIS: Attagene CIS-FACTORIAL HepG2 Assay for M19 Transcription Factor (Internal Marker) (AID 2282939); conditions: HepG2 Attagene CIS-FACTORIAL M19 internal marker reporter; actives raise or lower the signal
How it was run: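 HepG2, MRTU transient transfection, 24 h dosing. Total RNA → RT-PCR → 6-FAM primer extension → HpaI digest → CE fluorescence. Bidirectional curve fit, DMSO negative control.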

[12] = ATG_ERE_CIS: Attagene CIS-FACTORIAL HepG2 Assay for Estrogen Response Element (ERE) (AID 2282940); conditions: HepG2 ERE cis-reporter, Attagene RNA transcript; actives raise or lower the signal
How it was run: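 After a 24 h chemical treatment, RNA from reporter-transfected HepG2 cells is reverse-transcribed, PCR-amplified and fluorescently labelled. Fragments separated by capillary electrophoresis give reporter signal; DMSO serves as negative control.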

[13] = ATG_Ets_CIS: Attagene CIS-FACTORIAL HepG2 Assay for human Erythroblast Transformation Specific (ETS) (AID 2282941); conditions: HepG2 ETS cis-reporter transcription, actives raise or lower the signal
How it was run: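 Bidirectional fit versus DMSO of reporter mRNA signal, detected by RT-PCR and capillary electrophoresis in HepG2 cells transiently transfected with cis-element reporters and dosed 24 h.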

[14] = biological target: Hepatocyte nuclear factor 3-beta (Homo sapiens) (UniProt Q9Y261); assay: ATG_FoxA2_CIS: Attagene CIS-FACTORIAL HepG2 Assay for human Forkhead box A2 (FOXA2) (AID 2282942); conditions: HepG2 cis-reporter transcription factor activity, 24 h; actives raise or lower the signal
How it was run: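 24 h dosing of HepG2 bearing cis-reporter constructs; mRNA readout by RT-PCR/CE fluorescence; bidirectional fit, DMSO baseline.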

[15] = ATG_FoxO_CIS: Attagene CIS-FACTORIAL HepG2 Assay for human Forkhead box O (FoxO) (AID 2282943); conditions: HepG2 Attagene cis-reporter, FoxO element, mRNA; actives raise or lower the signal
How it was run: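 Human hepatoma HepG2 cells carry transiently introduced reporter transcription units controlled by cis promoter elements. Chemical treatment lasted 24 h, and mRNA signal was compared with DMSO.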

[16] = ATG_GATA_CIS: Attagene CIS-FACTORIAL HepG2 Assay for human GATA Binding Protein (AID 2282944); conditions: HepG2 GATA cis-element reporter, Attagene multiplex mRNA; actives raise or lower the signal
How it was run: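 Cells: HepG2, transiently transfected with cis-regulated reporter transcription units. Exposure: 24 h. Detection: RT-PCR plus capillary electrophoresis of FAM-labeled fragments. Analysis: bidirectional, DMSO as baseline.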

[17] = ATG_E_Box_CIS: Attagene CIS-FACTORIAL HepG2 Assay for human Enhancer Box (E-box) (AID 2282936); conditions: HepG2 E-box cis-reporter transcription, actives raise or lower the signal
How it was run: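 E-box-driven reporter transcripts measured in transiently transfected HepG2 after 24 h exposure: RNA reverse-transcribed, PCR-amplified, fluorescently labelled, digested and resolved by capillary electrophoresis. Gain or loss relative to DMSO.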

[18] = ATG_CMV_CIS: Attagene CIS-FACTORIAL HepG2 Assay for human CMV (Internal Marker) (AID 2282928); conditions: HepG2 CMV promoter reporter, transcription factor profiling; actives raise or lower the signal;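 further: endpoint acts as a background internal control marker rather than a target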
How it was run: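 Reporter transcripts from transfected HepG2 cells are isolated after 24 h of chemical dosing, reverse-transcribed and amplified. Fragments labeled with 6-FAM are cut with HpaI and quantified by capillary electrophoresis; DMSO defines baseline.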

[19] = biological target: Retinoic acid receptor alpha (Homo sapiens) (UniProt P10276); assay: ATG_DR5_RAR_CIS: Attagene CIS-FACTORIAL HepG2 Assay for human Retinoic Acid Receptor Alpha (RARE), DR5 submotif (AID 2282934); conditions: HepG2 Attagene cis-factorial RARE DR5 reporter, mRNA; actives raise or lower the signal;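 on AC50: reporter responds to endogenous RAR alpha beta and gamma in HepG2 not RARA alone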
How it was run: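 HepG2, transient cis-reporter transfection, 24 h exposure. mRNA readout: RT-PCR, FAM label, HpaI cut, capillary electrophoresis. DMSO baseline, gain/loss fitting.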

[20] = ATG_DR4_LXR_CIS: Attagene CIS-FACTORIAL HepG2 Assay for human Liver X Receptor (LXR), DR4 submotif (AID 2282929); conditions: HepG2 Attagene DR4 cis-reporter, mRNA transcription; actives raise or lower the signal
How it was run: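 Total RNA from 24 h-treated, MRTU-transfected HepG2 cells underwent reverse transcription, PCR, fluorescent primer extension and restriction digestion before capillary electrophoresis. Both increases and decreases in reporter signal were fitted against DMSO.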

Measured: AC50

Sequence of Retinoic acid receptor alpha (Homo sapiens) (P10276 whole entry, looked up): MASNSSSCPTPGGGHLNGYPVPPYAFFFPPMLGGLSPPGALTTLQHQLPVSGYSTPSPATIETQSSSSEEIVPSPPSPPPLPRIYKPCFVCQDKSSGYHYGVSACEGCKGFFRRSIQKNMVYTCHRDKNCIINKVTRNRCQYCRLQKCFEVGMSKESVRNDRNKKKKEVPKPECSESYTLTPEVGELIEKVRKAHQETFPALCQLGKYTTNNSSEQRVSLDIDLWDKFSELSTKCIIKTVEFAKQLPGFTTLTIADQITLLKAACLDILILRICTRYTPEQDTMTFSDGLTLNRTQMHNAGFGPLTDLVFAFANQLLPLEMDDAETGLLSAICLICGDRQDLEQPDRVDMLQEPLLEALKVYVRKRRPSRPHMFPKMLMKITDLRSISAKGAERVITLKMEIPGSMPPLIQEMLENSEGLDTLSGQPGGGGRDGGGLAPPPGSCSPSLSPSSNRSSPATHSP
Sequence of CCAAT/enhancer-binding protein beta (Homo sapiens) (P17676 whole entry, looked up): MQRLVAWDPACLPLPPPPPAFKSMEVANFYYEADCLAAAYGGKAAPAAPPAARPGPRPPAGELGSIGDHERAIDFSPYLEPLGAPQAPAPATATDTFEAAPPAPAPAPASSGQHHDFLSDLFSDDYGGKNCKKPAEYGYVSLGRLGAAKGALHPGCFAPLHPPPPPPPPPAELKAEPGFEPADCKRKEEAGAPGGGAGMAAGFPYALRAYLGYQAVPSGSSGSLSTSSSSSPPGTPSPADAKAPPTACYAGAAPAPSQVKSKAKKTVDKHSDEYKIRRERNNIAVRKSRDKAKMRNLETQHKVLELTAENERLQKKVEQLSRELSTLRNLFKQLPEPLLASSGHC
Sequence of Hepatocyte nuclear factor 3-beta (Homo sapiens) (Q9Y261 whole entry, looked up): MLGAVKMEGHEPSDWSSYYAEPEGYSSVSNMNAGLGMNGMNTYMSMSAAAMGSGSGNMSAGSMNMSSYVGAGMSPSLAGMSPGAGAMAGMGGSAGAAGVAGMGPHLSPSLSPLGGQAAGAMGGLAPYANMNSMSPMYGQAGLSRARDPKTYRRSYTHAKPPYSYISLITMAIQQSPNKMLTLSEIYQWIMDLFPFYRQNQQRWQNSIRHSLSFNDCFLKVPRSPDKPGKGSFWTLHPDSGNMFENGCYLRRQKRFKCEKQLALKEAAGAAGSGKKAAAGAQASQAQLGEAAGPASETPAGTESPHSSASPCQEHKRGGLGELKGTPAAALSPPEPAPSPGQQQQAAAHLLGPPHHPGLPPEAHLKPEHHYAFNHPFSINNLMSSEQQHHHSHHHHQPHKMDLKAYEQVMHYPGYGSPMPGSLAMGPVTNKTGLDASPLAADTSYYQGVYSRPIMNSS
Sequence of Aryl hydrocarbon receptor (Homo sapiens) (P35869 whole entry, looked up): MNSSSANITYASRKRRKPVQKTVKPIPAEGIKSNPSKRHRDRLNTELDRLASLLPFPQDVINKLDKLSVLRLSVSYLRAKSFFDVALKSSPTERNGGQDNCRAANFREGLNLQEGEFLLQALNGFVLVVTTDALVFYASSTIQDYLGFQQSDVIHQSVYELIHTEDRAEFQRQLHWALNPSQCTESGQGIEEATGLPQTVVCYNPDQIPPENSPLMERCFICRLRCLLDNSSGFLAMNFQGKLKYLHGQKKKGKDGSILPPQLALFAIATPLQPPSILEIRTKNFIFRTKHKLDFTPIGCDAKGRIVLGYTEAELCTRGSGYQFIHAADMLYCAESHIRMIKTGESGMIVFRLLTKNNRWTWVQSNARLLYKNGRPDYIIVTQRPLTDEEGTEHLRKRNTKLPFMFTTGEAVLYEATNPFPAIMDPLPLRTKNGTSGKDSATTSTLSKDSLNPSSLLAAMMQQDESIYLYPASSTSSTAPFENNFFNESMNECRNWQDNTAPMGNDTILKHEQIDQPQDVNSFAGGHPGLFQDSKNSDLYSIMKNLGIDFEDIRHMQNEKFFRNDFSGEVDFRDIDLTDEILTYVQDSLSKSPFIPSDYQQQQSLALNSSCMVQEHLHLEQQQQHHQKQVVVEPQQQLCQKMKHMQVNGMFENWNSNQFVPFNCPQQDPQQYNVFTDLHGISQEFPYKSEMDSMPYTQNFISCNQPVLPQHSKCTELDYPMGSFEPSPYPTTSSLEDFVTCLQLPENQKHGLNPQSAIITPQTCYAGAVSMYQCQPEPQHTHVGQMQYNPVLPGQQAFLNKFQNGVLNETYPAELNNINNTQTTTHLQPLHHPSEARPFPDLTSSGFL
Sequence of Transcription factor E2F1 (Homo sapiens) (Q01094 whole entry, looked up): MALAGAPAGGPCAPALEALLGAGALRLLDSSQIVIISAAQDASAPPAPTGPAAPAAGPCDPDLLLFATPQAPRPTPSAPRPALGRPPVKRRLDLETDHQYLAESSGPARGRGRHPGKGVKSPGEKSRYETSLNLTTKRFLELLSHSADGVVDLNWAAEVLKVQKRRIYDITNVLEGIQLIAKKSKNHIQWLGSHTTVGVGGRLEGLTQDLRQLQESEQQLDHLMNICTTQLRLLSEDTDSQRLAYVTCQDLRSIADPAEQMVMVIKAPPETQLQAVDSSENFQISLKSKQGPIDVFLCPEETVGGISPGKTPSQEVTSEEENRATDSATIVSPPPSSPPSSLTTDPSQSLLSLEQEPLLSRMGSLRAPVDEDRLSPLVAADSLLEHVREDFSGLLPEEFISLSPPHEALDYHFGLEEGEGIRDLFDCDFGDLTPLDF

CCC(Cc1c(I)cc(I)c(N)c1I)C(=O)O (stereo not given)
active: [1] 15.5 µM | [5] 64.6 µM | [12] 4.54 µM
not listed: [17] | [18] | [19] | [20]
inactive: all other assays above

C=CC(=O)OCC(F)(F)C(F)(F)C(F)(F)C(F)(F)C(F)(F)C(F)(F)C(F)(F)C(F)F
active: [12] 5.14 µM
not listed: [14] | [18] | [19] | [20]
inactive: all other assays above

OCC(O)CC(F)(F)C(F)(F)C(F)(F)C(F)(F)F (stereo not given)
not listed: [4] | [20]
inactive: all other assays above

C=CC(=O)OCC(F)(F)C(F)(F)C(F)(F)COC(=O)C=C
active: [20] 31.7 µM | [17] 78.6 µM | [10] 42.4 µM
not listed: [15] | [18] | [19]
inactive: all other assays above

CC(C)(C)C(=O)C1C(=O)c2ccccc2C1=O
active: [1] 10.4 µM | [2] 57.9 µM | [18] 30.1 µM | [5] 30.3 µM | [19] 31.9 µM
not listed: [4] | [15] | [17] | [20]
inactive: all other assays above

O=C=Nc1cccc2c(N=C=O)cccc12
active: [4] 4.73 µM
not listed: [18] | [19]
inactive: all other assays above

OCC(F)(F)C(F)(F)C(F)(F)C(F)(F)C(F)(F)C(F)(F)C(F)(F)C(F)(F)CO
active: [1] 0.188 µM | [12] 0.163 µM
not listed: [14] | [18]
inactive: all other assays above

Brc1nc2ccccc2s1
active: [1] 0.0408 µM | [4] 2.56 µM | [5] 65.1 µM
not listed: [2] | [17] | [20]
inactive: all other assays above

NS(=O)(=O)C(F)(F)C(F)(F)C(F)(F)C(F)(F)C(F)(F)C(F)(F)F
active: [12] 41.4 µM
not listed: [2] | [14] | [15]
inactive: all other assays above

N#Cc1ccccc1O
active: [4] 10.8 µM
not listed: [2] | [14] | [18]
inactive: all other assays above

CCC(=O)OC(C)c1ccccc1 (stereo not given)
not listed: [2] | [4] | [15] | [17] | [18] | [20]
inactive: all other assays above

O=c1[nH]cccc1O
not listed: [2] | [4]
inactive: all other assays above

O=C(Cl)C(F)(F)C(F)(F)C(F)(F)C(F)(F)C(F)(F)C(F)(F)F
active: [5] 159 µM
not listed: [2] | [4] | [17] | [20]
inactive: all other assays above

C=C(C)CCCC
not listed: [2] | [17] | [20]
inactive: all other assays above

CC(C)Nc1ccc(NC(C)C)c2c1C(=O)c1ccccc1C2=O
active: [4] 3.35 µM
not listed: [2] | [15]
inactive: all other assays above

O=C1C=CC(=O)N1c1ccc(Cc2ccc(N3C(=O)C=CC3=O)cc2)cc1
active: [7] 51.2 µM | [19] 59.4 µM | [17] 44.9 µM | [10] 21.4 µM
not listed: [2] | [18] | [20]
inactive: all other assays above
